Values joined by “and” are separate entries in the source; they are usually repeats but may differ in a detail not shown here. Identical values can stand only once. The campaign covered roughly 5,500 compounds. About 2,000 (36%) were called active. Not shown: some 18% with an inconclusive outcome. Cut-off read from the data, not from the text of the source: active = normalized growth mostly below about 0.91 (no sharp cut-off); inconclusive = no clear call, values can overlap the other calls; inactive = mostly above about 0.92. The list shows a part of the results.
Experiment: chemical genetic growth profiling, strain panel (AID 1159580);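 note: tested at 20 µM; growth read once vehicle control cultures reached saturation at 30 °C; 1 = growth at the plate median or of vehicle wells; lower values mean less growth of the strain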
Conditions: S. cerevisiae deletion strains, growth OD

Measured: normalized growth

Cc1cc(O)c2c(c1)C(=O)c1cccc(O)c1C2=O
active: locus YDR137W, strain rgp1, stronger effect = lower value 0.791 | locus YDR195W, strain ref2 1.18 [resistant] | locus YLR262C, strain YPT6 (second series), stronger effect = lower value 0.857 | locus YOR270C, strain vph1, stronger effect = lower value 0.772 | locus YPL051W, strain arl3, stronger effect = lower value 0.891
inactive: locus YAL013W, strain DEP1, stronger effect = lower value 0.971 | locus YAL021C, strain ccr4, stronger effect = lower value 0.991 | locus YAL026C, strain drs2, stronger effect = lower value 0.974 | locus YAL030W, strain snc1, stronger effect = lower value 1 | locus YBL061C, strain skt5, stronger effect = lower value 0.999 | locus YBR009C, strain hhf1, stronger effect = lower value 0.98 | locus YBR021W, strain FUR4, stronger effect = lower value 1.05 | locus YBR023C, strain chs3, stronger effect = lower value 1.01 | locus YBR171W, strain sec66, stronger effect = lower value 0.996 | locus YBR229C, strain ROT2, stronger effect = lower value 0.996 | locus YBR231C, strain swc5, stronger effect = lower value 0.967 | locus YBR279W, strain paf1, stronger effect = lower value 1 | locus YCL011C, strain gbp2, stronger effect = lower value 1 | locus YCL016C, strain dcc1, stronger effect = lower value 1 | locus YCL029C, strain bik1, stronger effect = lower value 0.992 | locus YCL061C, strain MRC1, stronger effect = lower value 1 | locus YCL069W, strain vba3, stronger effect = lower value 1 | locus YCR088W, strain abp1, stronger effect = lower value 1 | locus YDL005C, strain med2, stronger effect = lower value 1.01 | locus YDL035C, strain GPR1, stronger effect = lower value 0.975 | locus YDL040C, strain nat1, stronger effect = lower value 0.985 | locus YDL074C, strain BRE1, stronger effect = lower value 0.935 | locus YDL101C, strain DUN1, stronger effect = lower value 0.997 | locus YDL185W, strain tfp1, stronger effect = lower value 0.987 | locus YDL192W, strain arf1, stronger effect = lower value 0.967 | locus YDR001C, strain nth1, stronger effect = lower value 0.998 | locus YDR069C, strain doa4, stronger effect = lower value 0.99 | locus YDR101C, strain arx1, stronger effect = lower value 0.975 | locus YDR159W, strain sac3, stronger effect = lower value 1 | locus YDR162C, strain NBP2, stronger effect = lower value 0.969 | locus YDR297W, strain sur2, stronger effect = lower value 0.999 | locus YDR318W, strain mcm21, stronger effect = lower value 0.989 | locus YDR334W, strain swr1, stronger effect = lower value 0.993 | locus YDR335W, strain msn5, stronger effect = lower value 0.989 | locus YDR388W, stronger effect = lower value 0.994 | locus YDR392W, strain spt3, stronger effect = lower value 0.82 | locus YDR502C, strain sam2, stronger effect = lower value 1.01 | locus YEL003W, strain gim4, stronger effect = lower value 0.988 | locus YEL037C, strain rad23, stronger effect = lower value 0.982 | locus YEL061C, strain CIN8 (second series), stronger effect = lower value 0.99 | locus YEL061C, strain CIN8, stronger effect = lower value 0.993 | locus YER015W, strain faa2, stronger effect = lower value 1.01 | locus YER016W, strain bim1, stronger effect = lower value 1 | locus YER110C, stronger effect = lower value 1 | locus YER111C, strain swi4, stronger effect = lower value 1 | locus YER155C, strain BEM2 (second series), stronger effect = lower value 0.985 | locus YER155C, strain BEM2, stronger effect = lower value 1.01 | locus YER167W, strain BCK2, stronger effect = lower value 0.995 | locus YFR010W, strain ubp6, stronger effect = lower value 0.971 | locus YGL078C, strain dbp3, stronger effect = lower value 1.02 | locus YGL086W, strain mad1, stronger effect = lower value 0.965 | locus YGL167C, strain pmr1, stronger effect = lower value 0.987 | locus YGL173C, strain kem1, stronger effect = lower value 1 | locus YGL227W, strain vid30, stronger effect = lower value 1.01 | locus YGL240W, strain doc1, stronger effect = lower value 0.963 | locus YGL248W, strain PDE1, stronger effect = lower value 0.981 | locus YGL253W, strain hxk2, stronger effect = lower value 0.985 | locus YGR078C, strain PAC10, stronger effect = lower value 0.964 | locus YGR135W, strain pre9, stronger effect = lower value 1.01 | locus YGR252W, strain gcn5, stronger effect = lower value 1.03 | locus YHR013C, strain ard1, stronger effect = lower value 1 | locus YHR027C, strain rpn1, stronger effect = lower value 0.998 | locus YHR030C, strain SLT2, stronger effect = lower value 0.981 and 1.02 | locus YHR079C, strain IRE1 (second series), stronger effect = lower value 0.995 | locus YHR079C, strain IRE1, stronger effect = lower value 1.06 | locus YHR094C, strain hxt1, stronger effect = lower value 1.01 | locus YHR129C, strain ARP1, stronger effect = lower value 1 | locus YHR142W, strain chs7, stronger effect = lower value 0.964 | locus YHR200W, strain rpn10, stronger effect = lower value 0.994 | locus YIL066C, strain RNR3, stronger effect = lower value 0.991 | locus YIL073C, strain SPO22, stronger effect = lower value 0.935 | locus YIL125W, strain kgd1, stronger effect = lower value 1 | locus YIR030C, strain dcg1, stronger effect = lower value 1.01 | locus YJL092W, strain hpr5, stronger effect = lower value 1.01 | locus YJL095W, strain BCK1 (second series), stronger effect = lower value 0.999 | locus YJL095W, strain BCK1, stronger effect = lower value 0.914 and 1.05 | locus YJL115W, strain asf1, stronger effect = lower value 0.996 | locus YJL129C, strain trk1, stronger effect = lower value 1.01 | locus YJL134W, strain LCB3, stronger effect = lower value 1 | locus YJL154C, strain vps35, stronger effect = lower value 0.997 | locus YJL164C, strain tpk1, stronger effect = lower value 0.996 | locus YJL166W, strain qcr8, stronger effect = lower value 0.983 | locus YJL168C, strain set2, stronger effect = lower value 1 | locus YJL187C, strain SWE1 (second series), stronger effect = lower value 0.954 | locus YJL187C, strain SWE1, stronger effect = lower value 0.995 | locus YJR043C, strain POL32, stronger effect = lower value 0.977 | locus YJR066W, strain TOR1, stronger effect = lower value 0.979 | locus YKL009W, strain mrt4, stronger effect = lower value 1.02 | locus YKL068W, stronger effect = lower value 1.02 | locus YKL085W, strain MDH1 (second series), stronger effect = lower value 1.01 | locus YKL085W, strain MDH1, stronger effect = lower value 1.01 | locus YKL160W, strain elf1, stronger effect = lower value 0.995 | locus YKL190W, strain CNB1, stronger effect = lower value 0.991 | locus YKR001C, strain vps1, stronger effect = lower value 0.928 | locus YKR026C, strain gcn3, stronger effect = lower value 1.02 | locus YKR091W, strain srl3, stronger effect = lower value 1 | locus YLL001W, strain dnm1, stronger effect = lower value 1.01 | locus YLL026W, stronger effect = lower value 1 | locus YLL041C, strain sdh2, stronger effect = lower value 1.01 | locus YLR027C, strain aat2, stronger effect = lower value 1.01 | locus YLR039C, strain RIC1, stronger effect = lower value 0.818 | locus YLR058C, strain SHM2, stronger effect = lower value 0.972 | locus YLR102C, strain apc9, stronger effect = lower value 1.01 | locus YLR113W, strain HOG1, stronger effect = lower value 1.07 | locus YLR221C, strain rsa3, stronger effect = lower value 1.01 | locus YLR258W, strain gsy2, stronger effect = lower value 0.991 | locus YLR268W, strain sec22, stronger effect = lower value 0.933 | locus YLR320W, strain mms22, stronger effect = lower value 0.949 | locus YLR330W, strain CHS5, stronger effect = lower value 0.986 | locus YLR342W, strain FKS1 (second series), stronger effect = lower value 0.984 | locus YLR342W, strain FKS1, stronger effect = lower value 1.01 | locus YLR357W, strain rsc2, stronger effect = lower value 1.03 | locus YLR370C, strain arc18, stronger effect = lower value 1.02 | locus YLR371W, strain rom2, stronger effect = lower value 0.963 | locus YLR384C, strain iki3, stronger effect = lower value 0.998 | locus YLR418C, strain cdc73, stronger effect = lower value 0.936 | locus YML016C, strain PPZ1, stronger effect = lower value 0.997 | locus YML032C, strain rad52, stronger effect = lower value 0.935 | locus YML120C, strain ndi1, stronger effect = lower value 0.998 | locus YML124C, strain tub3, stronger effect = lower value 1.01 | locus YMR058W, strain fet3, stronger effect = lower value 0.98 | locus YMR078C, strain ctf18, stronger effect = lower value 0.988 | locus YMR125W, strain sto1, stronger effect = lower value 1.05 | locus YMR129W, stronger effect = lower value 0.999 | locus YMR205C, strain PFK2, stronger effect = lower value 1.03 | locus YMR223W, strain ubp8, stronger effect = lower value 0.968 | locus YMR231W, strain pep5, stronger effect = lower value 0.999 | locus YMR263W, strain SAP30, stronger effect = lower value 0.982 | locus YMR307W, strain GAS1, stronger effect = lower value 0.883 | locus YNL067W, strain RPL9B, stronger effect = lower value 0.99 | locus YNL071W, strain lat1, stronger effect = lower value 0.996 | locus YNL183C, strain NPR1, stronger effect = lower value 0.974 | locus YNL209W, strain ssb2, stronger effect = lower value 0.988 | locus YNL233W, strain BNI4, stronger effect = lower value 0.966 | locus YNL248C, strain rpa49, stronger effect = lower value 0.948 | locus YNL250W, strain rad50, stronger effect = lower value 1.04 | locus YNL271C, strain bni1, stronger effect = lower value 1 | locus YNL298W, strain CLA4, stronger effect = lower value 1.02 | locus YNL307C, strain MCK1, stronger effect = lower value 1.01 | locus YNL322C, strain KRE1 (second series), stronger effect = lower value 1.02 | locus YNR049C, strain mso1, stronger effect = lower value 1.01 | locus YNR052C, strain pop2, stronger effect = lower value 0.961 | locus YOL012C, strain htz1 1.1 | locus YOL147C, strain pex11, stronger effect = lower value 0.994 | locus YOR001W, strain rrp6, stronger effect = lower value 0.983 | locus YOR061W, strain CKA2, stronger effect = lower value 1 | locus YOR069W, strain VPS5, stronger effect = lower value 0.999 | locus YOR070C, strain gyp1, stronger effect = lower value 1.02 | locus YOR080W, strain dia2, stronger effect = lower value 0.996 | locus YOR083W, strain WHI5, stronger effect = lower value 0.999 | locus YOR106W, strain vam3, stronger effect = lower value 0.965 | locus YOR136W, strain idh2, stronger effect = lower value 1.01 | locus YOR144C, strain elg1, stronger effect = lower value 0.998 | locus YOR184W, strain ser1, stronger effect = lower value 0.946 | locus YOR231W, strain MKK1, stronger effect = lower value 1.09 | locus YOR265W, strain rbl2, stronger effect = lower value 0.996 | locus YOR290C, strain snf2, stronger effect = lower value 0.967 | locus YOR316C, strain cot1, stronger effect = lower value 1.02 | locus YPL078C, strain atp4, stronger effect = lower value 0.96 | locus YPL106C, strain sse1, stronger effect = lower value 0.974 | locus YPL240C, strain hsp82, stronger effect = lower value 1 | locus YPL256C, strain CLN2, stronger effect = lower value 1.09 | locus YPR119W, strain clb2, stronger effect = lower value 1 | locus YPR141C, strain kar3, stronger effect = lower value 1.03 | locus YPR163C, strain tif3, stronger effect = lower value 1 | locus YPR167C, strain met16, stronger effect = lower value 0.998 | strain wtn01, stronger effect = lower value 0.97

— PubChem BioAssay AID1159580 (chemical genetic matrix, 2015)
